Where “and” joins values, the source holds several entries; their conditions need not be identical. Equal values may be shown once. The campaign covered roughly 260,000 compounds. About 1,500 (0.58%) were called active. About 5% were inconclusive and are not listed.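 How the source made its calls: active means inhibition above a set limit at one or more doses, reproduced on every date tested; inconclusive means results disagree between test dates, or hit never tested in dose response; inactive means the rest.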 These entries were drawn from the full list. Potency and affinity values are given separately.
molecular target: Virion infectivity factor (Human immunodeficiency virus type 1 group M subtype B (isolate BH10)) + Virion infectivity factor (Human immunodeficiency virus type 1 group M subtype B (isolate BRU/LAI)) + Virion infectivity factor (Human immunodeficiency virus type 1 group M subtype B (isolate PCV12)) + Virion infectivity factor (Human immunodeficiency virus type 1 group M subtype B (isolate HXB2)) + DNA dC->dU-editing enzyme APOBEC-3G (Homo sapiens) (UniProt P69720+P69721+P69722+P69723+Q9HC16); assay: inhibitors of Vif binding to APOBEC3G peptide, primary screen, biochemical, TR-FRET, GST-Vif 1-94, biotin-A3G peptide, dose response retest (AID 1117319); settings: stronger effect = higher value;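 further: Vif residues 1-94 fused to GST binding biotinylated APOBEC3G peptide 110-148; 0% = full assay without inhibitor and 100% = GST in place of GST-Vif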

inhibition, inactive:
CC(=O)c1ccc(NC(=O)CSc2ccc(-c3ccco3)nn2)cc1 -1.56%, CCc1nnc(SCC(=O)Nc2ccc(C(C)=O)cc2)nc1CC 2.81%, COc1cccc(NC(=O)CSc2ccc(-c3ccco3)nn2)c1 3.97%, O=C(CSc1n[nH]c(-c2ccco2)n1)Nc1ccccc1 5.48%, COc1cccc(NC(=O)CSc2nc(N)cc(N)n2)c1 3.65%, Cc1ccc(NC(=O)CSc2nnc(-c3ccco3)c(-c3ccco3)n2)cc1 25.5%, COc1ccc(CCNC(=O)COC(=O)/C=C/c2ccc(OCC#N)c(OC)c2)cc1OC 5.39%, CC(=O)Nc1ccc(NC(=O)Cn2ccc([N+](=O)[O-])n2)cc1 11.7%, COc1cccc(C2CC(c3cccs3)=NN2C(=O)CSC2=NN3CCCC(=O)N=C3S2)c1OC (stereo unspecified) 0.81%, O=C(c1ccco1)N1CCN(Cc2cc(=O)c(OCc3cccc(F)c3)co2)CC1 -1.67%, S=c1nc(-c2ccccc2)oc2c1CCCC2 2.15%, O=[N+]([O-])c1ccc(-c2nc(=S)c3c(o2)CCCC3)cc1 0.66%, Cc1nc2oc3ccccc3c(=O)c2cc1C(=O)O -10.2%, Cc1ccc(C)c(N2CCN(S(=O)(=O)c3ccc4c(c3)CCC(=O)N4)CC2)c1 24.6%, COc1ccc(C(=O)COC(=O)CNC(=O)c2ccc(Cl)cc2Cl)c(OC)c1 3.17%, CCOc1ccc(NC(=O)CSCc2cnn(-c3ccccc3)c2-n2cccc2)cc1 -1.2%, Cc1cc(C)cc(NC(=O)CSCc2cnn(-c3ccccc3)c2-n2cccc2)c1 -0.62%, Cc1cc2ccccc2n1CCNC(=O)C1CCCC1 23.5%, O=C(NCCn1ccc2ccccc21)C1CCCCC1 -2.31%, CC(C)CC(=O)NCc1ccc2[nH]c3c(c2c1)CCCC3 5.99%, O=C(CCN1CCC(c2ccc(Cl)s2)=N1)c1ccc(Cl)s1 -2.16%, CC(=O)NCC(=O)NC(Cc1ccccc1)C(N)=O (stereo unspecified) 18.9%, COc1cc(/C=C(\C#N)C(=O)N2CCOCC2)cc(Br)c1O -3.89%, NC(=O)/C(=C\c1ccco1)NC(=O)c1ccco1 13.1%, CC(=C\C(=O)O)/C(=C/c1ccco1)C(=O)O 29.9%, Cc1ccc2sc(N(CCCN(C)C)C(=O)c3ccc(S(=O)(=O)N4CCOCC4)cc3)nc2c1C 7.87%, C=CCOc1c(CNc2ccc(C(=O)O)cc2)cccc1OCC 5.17%, Fc1cccc(COc2ccccc2CNc2ccccc2)c1 8.86%, CCOc1cc(CNc2ccccc2)cc(Br)c1OCc1ccc(F)cc1 -2.02%, CCOc1ccccc1CNc1ccc(O)cc1 -1.14%, COc1cc(CNC(C)(C)CO)cc(Br)c1OCc1ccccc1 14.2%, O=C(O)c1ccc(CNCc2cccc(OCc3ccc(F)cc3)c2)cc1 -2.79%, O=[N+]([O-])c1ccc(COc2cccc(CNc3ccc(F)cc3)c2)cc1 26.4%, CCOc1cccc(CNn2cnnc2)c1OCc1ccccc1Cl 3.09%, O=C(c1cccn2c(=O)c3ccccc3nc12)N1CCN(Cc2ccc3c(c2)OCO3)CC1 3%, CN(C)CCn1cnc2c(c1=N)C(c1ccccc1)c1ccc3ccccc3c1O2 (stereo unspecified) -7.72%, CC1(C)Cc2ccccc2C(C(=O)c2ccccc2)=N1 -10.3%, CCOC(=O)c1cc2sccc2n1CC(=O)N1CCCc2ccccc21 -4.99%, CCN1CCN(CC(=O)N2N=C(c3cccs3)CC2c2ccc(C)cc2)C(=O)C1=O (stereo unspecified) 1.42%, Cc1csc(NC(=O)COc2ccc3c(C)cc(=O)oc3c2)n1 -13.9%, Cc1cccc(N2CCN(C(=O)CCNS(=O)(=O)c3ccc4c(c3)CCC(=O)N4)CC2)c1C -0.88%, CC(=O)c1ccc(N2CCN(C(=O)c3cc(C)on3)CC2)cc1 11.8%, CC(c1cccs1)N(C)Cc1nc(CCc2ccccc2)no1 (stereo unspecified) 2.69%, CN1C(=O)[C@H]2[C@@H](c3ccc(C(F)(F)F)cc3)N[C@]3(CCCN(CC4CCCCC4)C3=O)[C@H]2C1=O 2.73%, CCN(CC(=O)NC1CCS(=O)(=O)C1)C(=O)C(c1ccccc1)c1ccccc1 (stereo unspecified) 1.78% and 11.2%, CC(=O)N1CCN(S(=O)(=O)c2cccc(C(=O)NNC(=O)COc3c(C)cccc3C)c2)CC1 -12.3%, N#CCN1C(=O)C(=O)N(Cc2cccc(C(F)(F)F)c2)C1=O -1.35%, CC(NC(=O)c1ccccc1[N+](=O)[O-])C1CC2CCC1C2 (stereo unspecified) 1.73%, O=C(Nn1cnc2ccccc2c1=O)c1ccc([N+](=O)[O-])cc1 -7.54%, c1ccc(CNn2nnnc2-c2ccccc2)cc1 1.36%, Oc1ccc(NCc2ccc(OCc3ccccc3)cc2)cc1 17.4%, O=[N+]([O-])c1ccc(COc2cccc(CNc3ccc(Br)cc3)c2)cc1 2.31%, CN(C)S(=O)(=O)c1ccc(N2CCCC2)c(C(=O)Nc2nc3c(ccc4ccccc43)s2)c1 -35.6%, O=C(NCc1nnnn1-c1ccc(F)c(F)c1)C(=O)c1c[nH]c2ccccc12 11.1%, Cc1cccc(N2CCN(C3=NC(=O)C(Cc4ccccc4)S3)CC2)c1 (stereo unspecified) 14.4%, O=C1C=Cc2ccccc2/C1=C/c1[nH]c(=O)[nH]c1O -10.7%, CCN1C(=C2C(=O)c3ccccc3C2=O)C=Cc2ccccc21 26.5%, O=C1CC(NS(=O)(=O)c2cccnc2)CN1c1ccc(F)cc1 (stereo unspecified) -4.88%, N#Cc1ccccc1Sc1ccccc1C(=O)Nc1ccc(Br)cc1 5.46%, C(=C1/CCCC2=C1Nc1ncnn1C2c1ccccc1)/c1ccccc1 (stereo unspecified) 0.53%, Fc1ccccc1/C=C1\CCCC2=C1Nc1nnnn1C2c1ccccc1F (stereo unspecified) 15.4%

Reference: PubChem BioAssay AID1117319 (Southern Research Institute, 2015)
